The results in this text go back to PubChem BioAssay (EPA / NIEHS).

Results filed as inconclusive are left out. Some compounds were tested as several samples or in several runs, with calls that do not always agree. Activity calls are given as the source filed them. How the source made its calls: active means hit-call score of the fitted dose curve at least 0.9, where 1 is the maximum; inconclusive means response in the unintended direction; inactive means score below 0.9.

Chain of Hepatocyte nuclear factor 4-alpha (Homo sapiens) (P41235 whole entry, looked up): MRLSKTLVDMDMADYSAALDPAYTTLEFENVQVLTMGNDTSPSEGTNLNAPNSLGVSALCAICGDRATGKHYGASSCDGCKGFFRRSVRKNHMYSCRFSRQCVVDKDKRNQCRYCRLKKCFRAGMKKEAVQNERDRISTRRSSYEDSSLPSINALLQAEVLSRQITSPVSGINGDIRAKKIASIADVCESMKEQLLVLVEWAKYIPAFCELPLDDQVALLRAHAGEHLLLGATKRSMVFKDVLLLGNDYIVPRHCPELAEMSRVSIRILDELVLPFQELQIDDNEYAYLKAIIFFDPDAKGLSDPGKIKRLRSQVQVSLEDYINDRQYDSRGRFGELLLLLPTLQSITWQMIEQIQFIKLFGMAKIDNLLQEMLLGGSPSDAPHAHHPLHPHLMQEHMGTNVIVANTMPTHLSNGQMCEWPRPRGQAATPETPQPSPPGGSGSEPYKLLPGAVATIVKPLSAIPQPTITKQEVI

The test addresses Hepatocyte nuclear factor 4-alpha (Homo sapiens) (UniProt P41235). The test is described as follows: ATG_HNF4a_TRANS: Attagene TRANS-FACTORIAL HepG2 Assay for human Hepatocyte Nuclear Factor 4 alpha (HNF4a) (AID 2282982). The note with it: HepG2 HNF4a transactivation reporter, mRNA readout. On the procedure:
ATG_TRANS is a cell-based, multiplexed-readout assay that uses HepG2, a human liver cell line, with measurements taken at 24 hours after chemical dosing in a 24-well plate.ATG_HNF4a_TRANS is one of 30 assay component(s) measured or calculated from the ATG_TRANS assay. It is designed to make measurements of mRNA induction, a form of inducible reporter, as detected with fluorescence intensity signals by Reverse transcription polymerase chain reaction (RT-PCR) and Capillary electrophoresis technology.Data from the assay component ATG_HNF4a_TRANS was analyzed into 1 assay endpoint. This assay endpoint, ATG_HNF4a_TRANS, was analyzed in the positive analysis fitting direction relative to DMSO as the negative control and baseline of activity. Using a type of inducible reporter, measures of mRNA for gain-of-signal activity can be used to understand the reporter gene at the transcription factor-level as they relate to the gene HNF4A. Furthermore, this assay endpoint can be referred to as a primary readout, because this assay has produced multiple assay endpoints where this one serves a reporter gene function. To generalize the intended target to other relatable targets, this assay endpoint is annotated to the nuclear receptor intended target family, where the subfamily is orphan.
Human liver HepG2 cells are transiently transfected with multiple reporter transcription units (MRTUs) in 6-well plates using FuGene 6 reagent (Roche; 3 ml FuGene/1 mg DNA). The MRTU constructs are regulated by a cis-regulating element (promoter). […] A major difference between the CIS and TRANS system is that in CIS activities of endogenous TFs are measured, whereas the TRANS assay evaluates changes in activities of exogenous, chimeric NR-Gal4 proteins. […] At the end of 24 hour incubation, total RNA was isolated using TriZol reagent (Invitrogen). The isolated RNA is then reverse-transcribed using oligo(dT) primer and Mo-MLV reverse transcriptase (Invitrogen) with DNAse I (Ambion) treatment for 30 min. The one-tenth of the produced cDNA was amplified by PCR using Taq DNA polymerase (Invitrogen) and two reporter sequence-specific primers. The PCR products were fluorescently labeled by primer extension with 6-arboxyfluorescein (6-FAM) 5'-labeled reporter sequence-specific primer (2 min at 95 C, 20 s at 68 C and 10 min at 72 C) and these products were digested with 5U of HpaI (New England Biolabs) for 2h at 37 C. The fragments were purified using Qiaquick PCR columns (Qiagen), analyzed on an ABI 3130xL genetic analyzer (Applied Biosystems) with peak positions identified by using a set of X-rhodamine (ROX)-labeled MapMarker1000 molecular weight standards (BioVentures). The raw capillary electrophoresis data was processed using Attagraph software (Attagene).
In the case of `CCCCc1ccc2ccccc2c1S(=O)(=O)O`, the call was inactive.

For the molecule `Cc1cc(C(=C2C=CC(=Nc3ccc(S(=O)(=O)O)cc3)C=C2)c2ccc(Nc3ccc(S(=O)(=O)O)cc3)cc2)cc(S(=O)(=O)O)c1N`, the call was inactive.

In the case of `O=C(O)CN(CCCN(CC(=O)O)CC(=O)O)CC(=O)O`, the molecule was classed as inactive.

As for `COC(=O)CC(C(C)=O)C(=O)OC` (stereo not given), the molecule was classed as inactive.

As to `CCOC(OCC)C(=O)c1ccccc1`, the call was inactive.

Turning to `O=C1OC2(c3ccccc31)c1cc(I)c(O)c(I)c1Oc1c2cc(I)c(O)c1I`, the molecule was classed as inactive.

With `CCOCCOCC`, the outcome was inactive.

For `CCOC=C(C(=O)OCC)C(=O)OCC`, the call was inactive.

On to `CCCCCCCCCCCCCCCC(=O)OC`, for which the outcome was inactive.

Consider `c1cnc2c(c1)ccc1cccnc12`, for which the result was inactive.

`CC(O)COc1ccccc1` (stereo not given): the molecule was classed as inactive.

For the molecule `CCCCN(C)C`, the molecule was classed as inactive.

As for `CC(C)(C)c1ccc(O)c(O)c1`, the molecule was classed as inactive.

`O=C(Nc1cccc([N+](=O)[O-])c1)c1cc2ccccc2cc1O`: the molecule was called inactive.

Turning to `O=CC(F)(F)C(F)(F)C(F)(F)F`, the outcome was inactive.

`CCC(=O)C=Cc1ccc(OC)cc1`: the result was inactive.

Take `NNc1nc(-c2ccc([N+](=O)[O-])cc2)cs1`: the result was inactive.

For `O=S(=O)(O)c1ccccc1`, the molecule was classed as inactive.

What is called AC50 is the midpoint of the concentration-response curve, whichever way the signal moves. As for `CCCCCCCCCCCCCCCCCC[N+](C)(C)Cc1ccccc1`, the AC50 is 50 µM (active).

Turning to `COC1=CC(=O)C[C@@H](C)[C@]12Oc1c(Cl)c(OC)cc(OC)c1C2=O`, the molecule was classed as inactive.

Turning to `Oc1ccc(Cc2ccccc2O)cc1`, the result was inactive.

As for `Cc1ccc2ccc3ccc(C)cc3c2c1`, the call was inactive.

On to `CC(C)[C@@H]1CC[C@@H](C)C[C@H]1O`, for which the molecule was called inactive.

For the molecule `C=CC(=O)OCCN(CC)CC`, the molecule was called inactive.

On to `O=C(O)C(=O)O`, for which the result was inactive.

As to `CCCCCc1ccc(O)cc1`, the molecule was classed as inactive.

On to `NC(=NCCCCCCN=C(N)/N=C(\N)Nc1ccc(Cl)cc1)/N=C(\N)Nc1ccc(Cl)cc1`, for which the AC50 was 25.7 µM (active) and the molecule was called inactive.

In the case of `O=C(CC(=O)C(F)(F)C(F)(F)C(F)(F)F)c1cccs1`, the molecule was classed as inactive.

Take `O=C(c1cc(O)c(O)c(O)c1)c1ccc(O)c(O)c1O`: the outcome was inactive.

Take `CCOC(C)=O`: the molecule was classed as inactive.

As to `Oc1cc2ccccc2cc1O`, the molecule was classed as inactive.

In the case of `COc1ccccc1NC(=O)c1cc2ccccc2cc1O`, the outcome was inactive.

For `CCc1cccc(CC)c1N(COC)C(=O)CS(=O)(=O)O`, the molecule was called inactive.

Consider `O=C(OC(=O)C(F)(F)C(F)(F)F)C(F)(F)C(F)(F)F`, for which the molecule was classed as inactive.

Consider `Oc1c(Cl)cc(Cl)cc1Sc1cc(Cl)cc(Cl)c1O`, for which the call was inactive.

For `CC(C)C=O`, the outcome was inactive.

For the molecule `CCCCCCCCCCCCOC(=O)c1cc(O)c(O)c(O)c1`, the outcome was inactive.

With `Cc1cccc2c1ccc1ccccc12`, the molecule was called inactive.

Regarding `COC(O)c1ccccc1` (stereo not given), the call was inactive.
